The supplement of paper PMC11732987, “Enantioselective OTUD7B fragment discovery through chemoproteomics screening and high-throughput optimisation” (Communications Chemistry, 2025)

Legend:
Assay in all cases: log2 ratio of Biotin-Ahx-Ub-VS probe labelling (fragment/DMSO); higher = less target engagement (more negative = stronger competition), active = hit call of the paper (q ≤ 0.05, log2 ratio ≤ -1)
Conditions in all cases: compound concentration: 200 uM; treatment time: 3 h
[1] = biological target: USP34 (UniProt Q70CQ2)
USP34, sequence (Q70CQ2 whole entry, the tested form may be a part): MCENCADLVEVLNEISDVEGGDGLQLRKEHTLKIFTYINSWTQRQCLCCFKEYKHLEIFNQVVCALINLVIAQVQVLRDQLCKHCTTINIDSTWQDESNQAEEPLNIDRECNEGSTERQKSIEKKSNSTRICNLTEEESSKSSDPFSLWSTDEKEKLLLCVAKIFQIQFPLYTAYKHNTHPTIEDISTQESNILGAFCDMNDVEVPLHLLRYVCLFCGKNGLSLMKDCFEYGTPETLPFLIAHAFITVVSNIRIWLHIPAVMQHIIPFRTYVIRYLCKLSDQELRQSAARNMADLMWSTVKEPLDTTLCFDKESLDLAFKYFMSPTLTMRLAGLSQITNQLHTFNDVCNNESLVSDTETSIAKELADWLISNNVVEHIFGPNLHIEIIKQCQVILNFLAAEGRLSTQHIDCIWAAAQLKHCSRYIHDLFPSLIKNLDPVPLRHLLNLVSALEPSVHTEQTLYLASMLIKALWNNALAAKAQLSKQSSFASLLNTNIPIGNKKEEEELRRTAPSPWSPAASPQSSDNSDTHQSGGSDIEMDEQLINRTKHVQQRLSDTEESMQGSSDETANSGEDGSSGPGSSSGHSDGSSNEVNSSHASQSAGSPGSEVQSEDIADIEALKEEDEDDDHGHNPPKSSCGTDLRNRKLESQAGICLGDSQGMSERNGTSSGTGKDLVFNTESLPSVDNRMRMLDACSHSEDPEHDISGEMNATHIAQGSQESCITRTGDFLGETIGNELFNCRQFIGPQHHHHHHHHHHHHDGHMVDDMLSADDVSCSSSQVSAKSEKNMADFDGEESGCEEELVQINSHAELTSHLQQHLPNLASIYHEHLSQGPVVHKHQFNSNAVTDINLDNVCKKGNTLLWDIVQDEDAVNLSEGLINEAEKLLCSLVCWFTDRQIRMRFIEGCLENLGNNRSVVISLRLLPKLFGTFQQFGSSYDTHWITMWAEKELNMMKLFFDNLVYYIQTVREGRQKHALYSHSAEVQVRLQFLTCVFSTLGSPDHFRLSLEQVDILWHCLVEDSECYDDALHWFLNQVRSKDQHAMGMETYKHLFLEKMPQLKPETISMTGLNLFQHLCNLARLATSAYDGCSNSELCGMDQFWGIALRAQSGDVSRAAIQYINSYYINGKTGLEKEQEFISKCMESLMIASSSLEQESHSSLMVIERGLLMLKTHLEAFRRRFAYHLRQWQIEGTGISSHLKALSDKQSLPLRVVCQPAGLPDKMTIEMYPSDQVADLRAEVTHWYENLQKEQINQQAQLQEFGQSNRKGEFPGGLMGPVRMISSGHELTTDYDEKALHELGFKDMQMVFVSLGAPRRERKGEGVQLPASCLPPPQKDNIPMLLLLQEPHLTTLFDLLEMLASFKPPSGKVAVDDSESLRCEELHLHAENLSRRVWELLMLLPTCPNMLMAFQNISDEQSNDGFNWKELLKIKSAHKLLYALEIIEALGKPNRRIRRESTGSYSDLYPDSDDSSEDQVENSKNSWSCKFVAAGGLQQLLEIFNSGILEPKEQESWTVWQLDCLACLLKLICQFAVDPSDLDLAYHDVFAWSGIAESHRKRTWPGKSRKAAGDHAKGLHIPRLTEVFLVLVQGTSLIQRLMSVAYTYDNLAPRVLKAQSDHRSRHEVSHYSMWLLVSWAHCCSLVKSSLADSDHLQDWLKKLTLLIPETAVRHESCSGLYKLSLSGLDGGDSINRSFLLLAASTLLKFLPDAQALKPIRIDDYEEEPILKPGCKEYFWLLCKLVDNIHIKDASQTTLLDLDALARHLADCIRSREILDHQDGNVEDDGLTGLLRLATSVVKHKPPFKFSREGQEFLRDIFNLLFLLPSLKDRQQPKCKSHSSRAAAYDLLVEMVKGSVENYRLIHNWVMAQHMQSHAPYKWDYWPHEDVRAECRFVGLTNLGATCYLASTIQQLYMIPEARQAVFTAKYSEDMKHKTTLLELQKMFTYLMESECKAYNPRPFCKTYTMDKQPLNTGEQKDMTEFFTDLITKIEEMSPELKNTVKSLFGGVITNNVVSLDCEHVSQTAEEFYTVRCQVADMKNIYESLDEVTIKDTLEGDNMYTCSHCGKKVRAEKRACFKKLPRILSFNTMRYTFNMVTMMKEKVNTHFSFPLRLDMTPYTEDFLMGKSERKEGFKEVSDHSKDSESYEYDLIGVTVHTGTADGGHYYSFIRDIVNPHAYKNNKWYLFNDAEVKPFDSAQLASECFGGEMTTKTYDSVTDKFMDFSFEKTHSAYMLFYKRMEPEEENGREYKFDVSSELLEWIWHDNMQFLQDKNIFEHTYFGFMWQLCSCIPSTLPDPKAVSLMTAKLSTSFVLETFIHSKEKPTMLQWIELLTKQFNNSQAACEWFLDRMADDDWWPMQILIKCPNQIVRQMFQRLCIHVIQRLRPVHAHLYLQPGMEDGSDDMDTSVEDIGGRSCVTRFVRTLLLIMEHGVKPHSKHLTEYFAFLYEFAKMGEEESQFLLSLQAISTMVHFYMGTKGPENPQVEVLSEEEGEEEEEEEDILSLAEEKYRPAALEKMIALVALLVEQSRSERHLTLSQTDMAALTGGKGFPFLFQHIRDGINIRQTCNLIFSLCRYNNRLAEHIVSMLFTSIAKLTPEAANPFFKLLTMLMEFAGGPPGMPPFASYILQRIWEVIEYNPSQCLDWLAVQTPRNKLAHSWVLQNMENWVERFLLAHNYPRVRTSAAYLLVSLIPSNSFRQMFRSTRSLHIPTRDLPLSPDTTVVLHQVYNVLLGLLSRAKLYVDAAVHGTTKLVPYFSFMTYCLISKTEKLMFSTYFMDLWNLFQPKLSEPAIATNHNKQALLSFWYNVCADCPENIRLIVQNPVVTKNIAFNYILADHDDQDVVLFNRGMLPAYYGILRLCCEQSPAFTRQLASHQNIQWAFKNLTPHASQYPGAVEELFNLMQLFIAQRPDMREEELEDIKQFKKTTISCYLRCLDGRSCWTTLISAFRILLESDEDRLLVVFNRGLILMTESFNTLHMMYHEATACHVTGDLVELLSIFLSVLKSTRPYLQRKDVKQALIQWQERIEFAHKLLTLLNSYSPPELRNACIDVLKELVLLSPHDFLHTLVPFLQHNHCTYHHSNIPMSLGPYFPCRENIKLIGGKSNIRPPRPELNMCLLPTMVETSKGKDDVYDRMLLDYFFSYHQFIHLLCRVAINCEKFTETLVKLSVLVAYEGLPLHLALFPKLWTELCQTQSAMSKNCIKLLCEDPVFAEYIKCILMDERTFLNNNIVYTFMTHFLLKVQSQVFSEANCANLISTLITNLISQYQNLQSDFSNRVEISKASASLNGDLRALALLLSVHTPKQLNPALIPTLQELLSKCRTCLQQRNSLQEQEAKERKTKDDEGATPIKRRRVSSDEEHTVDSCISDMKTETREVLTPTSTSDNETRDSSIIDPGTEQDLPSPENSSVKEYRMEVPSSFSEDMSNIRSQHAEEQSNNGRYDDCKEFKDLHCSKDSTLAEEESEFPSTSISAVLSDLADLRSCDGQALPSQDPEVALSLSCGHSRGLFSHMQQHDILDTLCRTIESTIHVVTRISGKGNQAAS
Outline: (§1)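 Labelled DUBs from HEK293T lysate were NeutrAvidin-enriched, digested with LysC and trypsin, and run by diaPASEF LC-MS/MS. Before that, each 495 µg sample in Tris/CHAPS/IGEPAL buffer with protease inhibitors was treated in triplicate with fragment at 200 µM or vehicle for 3 h, then with Biotin-Ahx-Ub-VS at 0.5 µM final for 1 h. Values are average log2 ratios of fragment over vehicle by unpaired t-test, based on global-median-normalised Spectronaut label-free quantities from proteins with ≥2 unique peptides.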

[2] = biological target: T1, USP36 (UniProt Q9P275)
T1 sequence (whole entry): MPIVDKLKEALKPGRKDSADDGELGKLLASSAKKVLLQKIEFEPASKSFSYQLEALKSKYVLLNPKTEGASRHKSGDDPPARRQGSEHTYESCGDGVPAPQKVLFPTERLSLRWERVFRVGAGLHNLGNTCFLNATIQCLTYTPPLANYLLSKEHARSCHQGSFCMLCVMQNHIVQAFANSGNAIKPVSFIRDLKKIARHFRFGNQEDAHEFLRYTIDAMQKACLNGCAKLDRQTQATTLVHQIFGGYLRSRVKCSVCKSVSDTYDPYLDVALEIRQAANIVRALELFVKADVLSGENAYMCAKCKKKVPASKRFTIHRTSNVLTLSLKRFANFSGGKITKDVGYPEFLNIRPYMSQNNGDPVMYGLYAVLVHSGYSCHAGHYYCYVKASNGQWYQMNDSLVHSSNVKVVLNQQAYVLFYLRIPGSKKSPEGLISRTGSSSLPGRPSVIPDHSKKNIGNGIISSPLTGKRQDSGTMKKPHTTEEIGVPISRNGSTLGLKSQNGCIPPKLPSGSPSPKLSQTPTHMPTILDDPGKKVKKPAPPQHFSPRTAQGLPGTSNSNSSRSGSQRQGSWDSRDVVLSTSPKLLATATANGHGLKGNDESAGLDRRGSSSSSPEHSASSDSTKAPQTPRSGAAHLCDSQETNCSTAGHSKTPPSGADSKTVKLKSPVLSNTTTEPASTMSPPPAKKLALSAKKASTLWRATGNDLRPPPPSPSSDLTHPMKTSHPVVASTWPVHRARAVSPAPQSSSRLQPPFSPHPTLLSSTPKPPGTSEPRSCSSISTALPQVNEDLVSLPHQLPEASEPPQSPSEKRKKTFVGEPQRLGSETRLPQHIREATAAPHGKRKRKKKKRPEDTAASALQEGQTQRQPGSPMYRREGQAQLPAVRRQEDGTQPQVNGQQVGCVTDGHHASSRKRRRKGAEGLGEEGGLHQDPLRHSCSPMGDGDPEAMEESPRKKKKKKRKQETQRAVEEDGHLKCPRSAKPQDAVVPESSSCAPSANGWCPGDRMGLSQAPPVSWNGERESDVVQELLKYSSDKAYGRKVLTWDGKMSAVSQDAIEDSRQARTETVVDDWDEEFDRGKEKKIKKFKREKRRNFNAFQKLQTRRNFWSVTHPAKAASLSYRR
Outline: as §1

[3] = biological target: T2, USP38 (UniProt Q8NB14)
T2 sequence (whole entry): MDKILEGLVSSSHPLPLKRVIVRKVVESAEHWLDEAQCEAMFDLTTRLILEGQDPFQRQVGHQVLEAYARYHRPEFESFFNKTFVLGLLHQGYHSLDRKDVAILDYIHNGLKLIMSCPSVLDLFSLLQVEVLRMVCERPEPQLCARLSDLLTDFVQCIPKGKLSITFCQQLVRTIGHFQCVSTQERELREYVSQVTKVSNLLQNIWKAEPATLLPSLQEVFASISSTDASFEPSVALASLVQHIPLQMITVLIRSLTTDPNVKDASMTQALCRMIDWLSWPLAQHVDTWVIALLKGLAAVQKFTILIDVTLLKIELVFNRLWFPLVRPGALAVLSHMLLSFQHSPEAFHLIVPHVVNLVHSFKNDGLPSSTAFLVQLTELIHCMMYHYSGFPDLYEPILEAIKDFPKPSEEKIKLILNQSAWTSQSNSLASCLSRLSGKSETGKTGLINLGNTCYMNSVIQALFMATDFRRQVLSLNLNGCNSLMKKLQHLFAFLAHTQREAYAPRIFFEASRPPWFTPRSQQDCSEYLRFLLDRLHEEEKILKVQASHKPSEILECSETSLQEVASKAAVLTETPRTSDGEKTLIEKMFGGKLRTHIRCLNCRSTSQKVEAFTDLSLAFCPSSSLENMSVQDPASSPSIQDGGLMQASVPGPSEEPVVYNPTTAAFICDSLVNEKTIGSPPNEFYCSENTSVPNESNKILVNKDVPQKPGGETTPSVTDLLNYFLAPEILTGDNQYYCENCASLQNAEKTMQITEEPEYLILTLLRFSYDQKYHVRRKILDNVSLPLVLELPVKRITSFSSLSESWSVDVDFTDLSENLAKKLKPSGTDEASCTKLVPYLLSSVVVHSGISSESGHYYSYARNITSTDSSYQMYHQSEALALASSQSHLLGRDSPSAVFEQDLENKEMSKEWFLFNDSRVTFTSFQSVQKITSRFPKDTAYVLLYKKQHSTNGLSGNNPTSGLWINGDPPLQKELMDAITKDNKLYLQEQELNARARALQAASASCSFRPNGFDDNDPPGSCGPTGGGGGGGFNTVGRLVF
Outline: as §1

[4] = biological target: T3, USP39 (UniProt Q53GS9)
T3 sequence (whole entry): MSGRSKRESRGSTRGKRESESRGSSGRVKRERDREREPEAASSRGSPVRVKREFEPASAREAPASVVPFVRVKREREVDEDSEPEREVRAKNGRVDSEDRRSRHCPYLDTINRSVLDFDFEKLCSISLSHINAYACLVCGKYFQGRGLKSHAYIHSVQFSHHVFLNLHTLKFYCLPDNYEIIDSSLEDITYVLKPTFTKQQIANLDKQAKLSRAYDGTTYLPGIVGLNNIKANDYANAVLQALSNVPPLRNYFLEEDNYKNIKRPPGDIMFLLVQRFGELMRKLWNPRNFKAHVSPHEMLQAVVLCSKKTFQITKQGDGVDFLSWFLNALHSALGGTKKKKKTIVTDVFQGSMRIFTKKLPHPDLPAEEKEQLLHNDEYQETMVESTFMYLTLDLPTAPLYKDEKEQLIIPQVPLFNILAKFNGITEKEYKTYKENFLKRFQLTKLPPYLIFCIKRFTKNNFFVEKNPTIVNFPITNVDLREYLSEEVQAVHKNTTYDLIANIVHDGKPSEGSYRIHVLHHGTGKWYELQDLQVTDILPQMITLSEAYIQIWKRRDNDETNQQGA
Outline: as §1

[5] = biological target: T4, USP4 (UniProt Q13107)
T4 sequence (whole entry): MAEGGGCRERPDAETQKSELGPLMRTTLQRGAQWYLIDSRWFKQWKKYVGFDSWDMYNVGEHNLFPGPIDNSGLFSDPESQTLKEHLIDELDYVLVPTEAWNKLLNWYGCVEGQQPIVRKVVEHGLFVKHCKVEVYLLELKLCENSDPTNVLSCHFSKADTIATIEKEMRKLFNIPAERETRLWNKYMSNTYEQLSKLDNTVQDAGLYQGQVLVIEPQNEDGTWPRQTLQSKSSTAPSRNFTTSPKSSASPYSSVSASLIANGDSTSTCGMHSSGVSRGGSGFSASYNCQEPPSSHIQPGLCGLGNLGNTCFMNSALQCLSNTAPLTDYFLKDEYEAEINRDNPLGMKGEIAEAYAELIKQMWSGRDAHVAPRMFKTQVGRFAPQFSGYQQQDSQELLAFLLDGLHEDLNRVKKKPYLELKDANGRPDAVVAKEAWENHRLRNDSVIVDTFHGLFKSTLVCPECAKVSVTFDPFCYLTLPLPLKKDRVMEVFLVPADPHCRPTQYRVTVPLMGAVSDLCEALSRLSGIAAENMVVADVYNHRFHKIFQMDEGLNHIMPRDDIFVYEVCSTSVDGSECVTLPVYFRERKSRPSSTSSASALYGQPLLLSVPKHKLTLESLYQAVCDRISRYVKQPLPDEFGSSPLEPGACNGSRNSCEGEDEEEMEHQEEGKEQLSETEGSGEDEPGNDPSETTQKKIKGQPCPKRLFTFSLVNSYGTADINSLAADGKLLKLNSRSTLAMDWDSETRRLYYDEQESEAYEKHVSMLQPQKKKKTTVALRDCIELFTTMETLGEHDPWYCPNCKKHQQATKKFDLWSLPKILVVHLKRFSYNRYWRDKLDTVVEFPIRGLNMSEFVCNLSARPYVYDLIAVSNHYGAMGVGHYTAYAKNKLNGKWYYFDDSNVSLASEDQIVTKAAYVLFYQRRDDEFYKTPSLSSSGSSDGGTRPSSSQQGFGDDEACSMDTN
Outline: as §1

Measured: log2 ratio of Biotin-Ahx-Ub-VS probe labelling

NC(=O)C(Cc1ccccc1)NC(=O)CCl (stereo not given)
inactive: [1] -0.217 | [2] 0.0618 | [3] -0.0263 | [4] -0.257 | [5] 0.0089
